Results reported in the supplement of paper PMC6555819.

Experiments:
Assay in all cases: PBM binding z-score (relative to random genomic background probes); higher = stronger binding; sequences stand for … in GC…GCGATTGACAGCGTAGAATGAAGG
[1] = tested on: RARb homodimer (NR concentration 270 nM)
Summary of the method: (§1)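 Probes were double-stranded and carried 34-nt variable regions with direct-repeat seeds, single-nucleotide variants, half-site ablations and random human genomic background sequences, printed on custom Agilent 4×180K protein-binding microarrays. Arrays were incubated 1 h with ligand-free nuclear receptor dimers in PBS pH 7.4, 2% milk, 0.02% Triton X-100, 1 mM DTT, 0.2 mg/mL BSA and 0.4 mg/ml salmon testes DNA. Antibodies against each partner (one per run) detected binding, and scanned fluorescence was regression-normalized. Binding z-scores use the random background probes as reference.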

[2] = tested on: RARg:RXRa (NR concentration 270 nM, RXRa partner concentration 90 nM)
Summary of the method: as §1

[3] = tested on: RARg homodimer (NR concentration 270 nM)
Summary of the method: as §1

[4] = tested on: RXRa DBDmut IVT, anti-RXR (DBD mutation: RXRa K156A/R161A, NR concentration 90 nM)
Summary of the method: as §1

[5] = tested on: RXRa homodimer (NR concentration 180 nM)
Summary of the method: as §1

[6] = tested on: THRa:RXRa (NR concentration 90 nM, RXRa partner concentration 90 nM)
Summary of the method: as §1

[7] = tested on: THRa homodimer (NR concentration 90 nM)
Summary of the method: as §1

[8] = tested on: VDR homodimer (NR concentration 270 nM)
Summary of the method: as §1

Sequence | PBM binding z-score [1] | PBM binding z-score [2] | PBM binding z-score [3] | PBM binding z-score [4] | PBM binding z-score [5] | PBM binding z-score [6] | PBM binding z-score [7] | PBM binding z-score [8]
TAGCCTAGGTCATGCGGGCCAGGATAGTGTCGGC | 3.1 | 3.77 | 4.7 | 0.23 | 2.94 | 3.06 | 0.933 | 0.706
TCTGCTAGGTCAAGGATGGTCAGCTAATCTGCTA | 3.49 | 3.97 | 4.85 | 0.94 | 2.6 | 2.88 | 0.621 | -0.0676
AATACAGAGTCACTAGGCCAGAGTAGGTACGAAT | 0.0526 | 0.21 | 0.516 | -0.494 | 0.28 | -0.12 | -0.685 | -0.0774
AGAATGAGGTTCCCAAAGATCAGGGAAACGCTTG | -0.864 | 0.141 | 0.123 | -0.649 | 0.474 | 0.218 | -0.623 | -0.39
GCAGACAGGTGAAACGCAGGAAACTCAGGGTGGC | 0.0136 | 0.246 | 0.0798 | -0.424 | 0.715 | 0.142 | -0.634 | -0.569
ATAACGAGGGCACGCTGAGTTGATAGCAGAGTAG | 1.27 | 1.72 | 2.4 | 1.64 | 1.46 | 2.07 | 0.209 | 2.05
ACTCGGAGGACAAAGGTCAGAGCAACGCCAGTGA | 4.24 | 6.11 | 5.43 | 1.26 | 5.09 | 3.55 | 0.599 | 1.14
ATCTAAAGGTCGTGAGGTGAGTATACAGAAAGGC | 3.14 | 4.55 | 4.01 | 2.22 | 5.37 | 3.44 | 1.84 | 1.7
TCGAGTAGGTTTCCAATGGGGCATTCAGCTTTCT | -0.0582 | -0.76 | -0.806 | 0.449 | -0.581 | -0.683 | -0.262 | -0.443
TCTAGCAGGCCAAAGGGTCACTCAAGAGGTACGG | 4.55 | 4.65 | 4.35 | 0.568 | 4.24 | 2.51 | -0.172 | 1.2
AGAACGAGGGCAATGAGTTGACAGCACGGGTGGC | 1.2 | 1.33 | 1.73 | 1.54 | 1.02 | 1.19 | -0.211 | 2.89
CGAATGAGGGCATGAGTTGATAGCAAATGCCGAT | 0.499 | 1.14 | 1.58 | 2.3 | 1.03 | 1.83 | 0.345 | 1.33
AGTCAAAGTCCATCTAGGTAACGTAAGATATGCT | 0.564 | 0.538 | 1.09 | 1.23 | -0.0358 | 1.14 | 0.0644 | 0.572
AGAACGAGGGCACTCTGAGTTGATAGCAGAGTAG | 0.374 | 1.4 | 1.55 | 2.21 | 0.823 | 1.29 | -0.153 | 1.73
CATACAGGGTCAGCTAGGCCAGTGTAGGGACGGC | 3.34 | 4.2 | 4.67 | 1.57 | 3.89 | 3.07 | 0.856 | 1.07
TCATATAGGTAAACAGGTGCAAGTCCGTAAGTTA | 0.278 | 0.453 | 0.0324 | 1.32 | 1.27 | 0.672 | 0.416 | 1.14
TAATATAGGTAATACAGGTGAAAGTCGGCATCTA | 0.493 | 0.614 | 0.786 | 0.247 | 0.906 | 0.893 | 0.26 | 0.35
AATAGTTGGTCAGCTGAGGTCACACACAATTCGG | 4.34 | 4.25 | 4.37 | 1.48 | 4.26 | 4.94 | 5.21 | 3.62
ATCTCTAGGTAAAAAGTTCAGTGAAAGAGAGGAC | 2.67 | 2.69 | 2.46 | 0.695 | 1.04 | 1.22 | 0.595 | 1.56
AGAATGAGGTTAAGACCAGGGAAACAGAATACAT | 1.01 | 1.97 | 1.33 | 0.973 | 2.47 | 2.48 | 0.691 | 0.514
CGAACTAGGTCAGGGACAGTGAATCTCCGCACGC | 2.17 | 2.92 | 3.51 | 0.647 | 1.47 | 2.23 | 1.07 | -0.0543
GCTGCTAGGTCAACTGATGGTCAGCGAAAGCTCG | 3.66 | 5.35 | 5.22 | 1.57 | 3.2 | 2.98 | 0.857 | 0.0996
TCGAGTAGGTTAGGGGCATGCAGAATGGCGTCGA | 1.07 | 0.351 | 0.462 | 0.22 | 0.663 | 0.973 | 0.12 | 0.0612
AGAATGAGGTTACCAAATATCAGGGAAACGCTTG | 0.779 | 1.91 | 1.86 | 1.24 | 2.52 | 2.67 | 0.824 | 0.512
CGGCCAAGGTCAGCAGGTCAGTGAAAGCGACGTG | 5.01 | 6.21 | 6.95 | 2.22 | 5.05 | 3.85 | 1.94 | 1.09
GCTGCTAGGTCAGGTTGGTCAGCTAGCGGGTACG | 2.7 | 2.69 | 3.44 | 0.414 | 0.963 | 1.71 | 0.421 | -0.146
ATCTCTAGGTAAAGTCCAGTGAAAGATCGATAGA | 0.254 | 0.207 | 0.536 | 0.396 | -0.0378 | 0.245 | 0.0822 | 0.0331
TCTATTAGTTCATTAGGGCAACCGAAACAGCGGA | 2.52 | 2.4 | 2.37 | 3.46 | 1.12 | 1.45 | 0.899 | 3
